Assay results from PubChem BioAssay (NCATS).
Results filed as inconclusive are left out. Active and inactive are the calls of the source. The call rests on the fitted dose curve; in most records, active means well fitted inhibition curve with a large enough effect; inconclusive means small, poorly fitted or top-dose-only effect; inactive means no such curve, though single readings can be large or run the other way.

The molecules below were run on Zika virus NS2B-NS3 protease (unlinked complex) (assay: Primary screen GU Rhodamine qHTS for Zika virus inhibitors: Unlinked NS2B-NS3 protease assay (AID 1347159; further: nearly all actives have a fitted effect of over 60% in size)). Details: Recombinant ZIKV NS2B-NS3 protease, Rhodamine110 substrate fluorescence; series mostly up to 107 µM; activity change, negative = inhibition: at the top concentration.
In short: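 In dose–response format, inhibition of unlinked protease (25 nM) was measured with 1.5 microM bis-peptide Rhodamine110 substrate. Aprotinin served as the intraplate control.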
On the % scale 0 is the no-effect control and ±100 the full control effect.

Structure (SMILES) | activity change, negative = inhibition | Potency
CC(C)=C1CC[C@]23CO[C@H](C2)[C@@](O)(C(=O)O)CCC13 (some centres not stated) | -26.3% (inactive) | –
C[C@]12CC[C@@H](O)C[C@H]1CC[C@@H]1[C@@H]2CC[C@]2(C)C(=O)CC[C@@H]12 | 209% (inactive) | –
CN1C(=O)c2ccccc2NC(=O)C1Cc1ccccc1 (configuration not stated) | 0.117% (inactive) | –
COC1CC(O[C@H]2CC[C@]3(C=O)C4CC[C@]5(C)[C@@H](C6=CC(=O)OC6)CC[C@]5(O)[C@@H]4CC[C@]3(O)C2)OC(C)C1O[C@@H]1O[C@H](CO)[C@@H](O)[C@H](O)[C@H]1O (some centres not stated) | 17.6% [at 32.5 µM] (inactive) | –
COC1CC(=O)C23C(=O)NC(CC(C)C)C2C(C)=C(C)C(OO)C3/C=C(\C)CCC(O)C1O (configuration not stated) | -0.834% [at 57.1 µM] (inactive) | –
C/C=C(\C)C(=O)O[C@H]1[C@H](OC(C)=O)[C@]2(CO)[C@H](O)[C@H](O)[C@]3(C)C(=CCC4[C@@]5(C)CC[C@H](O[C@@H]6O[C@H](C(=O)O)[C@@H](O)[C@H](O[C@@H]7OC[C@H](O)[C@H](O[C@@H]8OC[C@H](O)[C@H](O)[C@H]8O)[C@H]7O)[C@H]6O[C@@H]6O[C@H](CO)[C@@H](O)[C@H](O)[C@H]6O)C(C)(C)C5CC[C@]43C)[C@@H]2CC1(C)C (some centres not stated) | -9.49% [at 19.1 µM] (inactive) | –
CCCN1CCO[C@H]2c3cc(O)ccc3OC[C@@H]21 | 53.8% (inactive) | –
N#C[C@@H](O[C@@H]1O[C@H](CO[C@@H]2O[C@H](CO)[C@@H](O)[C@H](O)[C@H]2O)[C@@H](O)[C@H](O)[C@H]1O)c1ccccc1 | 0.396% [at 57.1 µM] (inactive) | –
COc1cc(CCNCc2ccccc2O)c(OC)cc1C#N | 15.3% (inactive) | –
CCCCCCn1c(=O)c(C(=O)Nc2ccc(C(=O)OCCC)cc2)c(O)c2ccccc21 | -4.23% [at 19.1 µM] (inactive) | –
CN1[C@H]2C[C@H](OC(=O)[C@H](CO)c3ccccc3)C[C@@H]1[C@@H](O)C2 | -18.4% (inactive) | –
CN(C)CCc1c[nH]c2ccc(CN3CCN(C)S3(=O)=O)cc12 | 32.1% (inactive) | –
CC(CCc1ccc(O)cc1)O[C@@H]1O[C@H](CO[C@H]2OC[C@](O)(CO)[C@H]2O)[C@@H](O)[C@H](O)[C@H]1O (some centres not stated) | 19% [at 57.1 µM] (inactive) | –
CCC1NC(=O)C2C(Cl)C(Cl)CN2C(=O)C(C(C)O)NC(=O)CC(c2ccccc2)NC(=O)C(CO)NC1=O (configuration not stated) | -10.8% [at 32.5 µM] (inactive) | –
COC(=O)[C@@]12C(=O)C(C)C(=O)[C@]1(C)C(C)=C[C@H]1[C@]3(C=O)CC[C@H](OC(C)=O)C(C)(C)[C@H]3CC[C@@]12C (some centres not stated) | -4.54% [at 57.1 µM] (inactive) | –
COc1cc2c(cc1OC)[C@@]13CCN4CC5=CCO[C@H]6CC(=O)N2[C@H]1[C@H]6[C@H]5C[C@H]43 | 20.9% [at 57.1 µM] (inactive) | –

Structure (SMILES) | activity change, negative = inhibition | Potency
COC1=CC(=O)O[C@@H](/C=C/c2ccccc2)C1 | 10.2% (inactive) | –
C[C@H]1O[C@@H](O[C@H]2C[C@@H](O)[C@]3(CO)C4C(CC[C@]3(O)C2)[C@@]2(O)CC[C@H](C3=CC(=O)OC3)[C@@]2(C)C[C@H]4O)[C@@H](O)[C@@H](O)[C@H]1O (some centres not stated) | -4.77% [at 32.5 µM] (inactive) | –
COC1CC(OC2CCC3(C)C(=CCC4C3CCC3(C)C(C(C)OC5OC(COC6OC(CO)C(O)C(O)C6O)C(O)C(O)C5O)CCC43O)C2)OC(C)C1OC1OC(C)C(O)C(OC)C1O (configuration not stated) | -12.6% [at 32.5 µM] (inactive) | –
C[C@H](NC(=O)Cc1cc(F)cc(F)c1)C(=O)N[C@@H]1N=C(c2ccccc2)c2ccccc2N(C)C1=O | 14.5% (inactive) | –
COC1CC(O[C@H]2CC[C@@]3(C)C(=CCC4C3C(O)[C@@H](O)[C@]3(C)[C@@H](C(C)=O)CC[C@]43O)C2)OC(C)C1OC1CC(OC)C(OC2OC(C)C(O)C(O)C2O)C(C)O1 (some centres not stated) | 10.7% [at 32.5 µM] (inactive) | –
CCN1C[C@]2(COC(=O)c3ccccc3N3C(=O)C[C@H](C)C3=O)CC[C@H](OC)[C@@]34[C@@H]5C[C@H]6[C@H](OC)[C@@H]5[C@](O)(C[C@@H]6OC)[C@](O)([C@@H](OC)[C@H]23)[C@@H]14 | -12.1% (inactive) | –
OCCCCC#Cc1cncc(OC[C@@H]2CCN2)c1 | -16.7% (inactive) | –
O=C(N1CCOCC1)N1CCN(c2ccc(Cl)cc2)CC1 | 7.07% (inactive) | –
CCC(C)(OC(C)=O)C(=O)O[C@H]1[C@H](OC(C)=O)C[C@@H]2[C@@](C)([C@@H]3C[C@H]4C=CO[C@H]4O3)[C@H](C)C[C@H](OC(C)=O)[C@@]2(COC(C)=O)[C@@]12CO2 (some centres not stated) | -1.36% [at 32.5 µM] (inactive) | –
C=C[C@H]1CN2CC[C@H]1C[C@@H]2[C@@H](O)c1ccnc2ccccc12 | 4.96% (inactive) | –
Cc1cc(C(=O)CN2CCCC2)c(C)n1-c1ccc(F)cc1 | – | inactive
CCOc1ccccc1-n1c(C(C)N2CCN(C(=O)COc3ccc(Cl)cc3)CC2)nc2ccccc2c1=O (configuration not stated) | -2.07% (inactive) | –
C=C(CO)C(=O)O[C@H]1C/C(C)=C/CC/C(CO)=C/[C@H]2OC(=O)C(=C)[C@H]12 | -3.63% (inactive) | –
CC1=C2C(=O)C3[C@@H](CC=C4C[C@@H](O)CC[C@@]43C)[C@@H]2CC[C@]12O[C@@H]1C[C@H](C)CN[C@H]1[C@H]2C (some centres not stated) | 7.75% [at 57.1 µM] (inactive) | –
CN1CCCC1CCOC(c1cc2nccc(C(=O)O)c2[nH]1)c1ccccc1Cl (configuration not stated) | 0% (inactive) | –
C[C@@]12C[C@@H](c3ccoc3)OC(=O)C1CC[C@]1(C)[C@H]2[C@H]2C=C[C@]1(O)C(=O)O2 (some centres not stated) | 3.93% (inactive) | –
